Records with an inconclusive call do not appear. Calls of active or inactive are those of the source. Calls follow the shape of the dose curve; as a rule, active = well fitted inhibition curve with a large enough effect in the repeat runs; inconclusive = weak or mixed curves; inactive = no such curve, though single readings can be large or run the other way.
% is scaled to controls: 0 for no effect and ±100 for the full control effect; potency is read from the fitted curve at half-maximal effect.

Cytochrome P450 2C9 (Homo sapiens), sequence (P11712 whole entry, looked up): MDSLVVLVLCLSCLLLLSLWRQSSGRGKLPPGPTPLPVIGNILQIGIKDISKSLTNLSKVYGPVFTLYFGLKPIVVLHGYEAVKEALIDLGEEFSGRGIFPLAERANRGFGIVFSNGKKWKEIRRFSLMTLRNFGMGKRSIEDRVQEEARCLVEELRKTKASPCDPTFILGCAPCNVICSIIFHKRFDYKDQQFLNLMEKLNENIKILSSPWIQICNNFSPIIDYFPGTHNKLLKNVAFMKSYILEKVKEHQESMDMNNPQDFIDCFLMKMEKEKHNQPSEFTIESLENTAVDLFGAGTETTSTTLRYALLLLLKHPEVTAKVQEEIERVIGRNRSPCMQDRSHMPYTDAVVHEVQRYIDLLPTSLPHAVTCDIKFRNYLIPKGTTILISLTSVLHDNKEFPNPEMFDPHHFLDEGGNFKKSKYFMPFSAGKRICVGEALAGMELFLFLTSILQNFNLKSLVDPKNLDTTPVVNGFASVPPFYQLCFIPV

In this assay the target is Cytochrome P450 2C9 (Homo sapiens) (UniProt P11712). The assay is described as follows: Cytochrome P450 family 2 subfamily C member 9 (CYP2C9) small molecule antagonists: luciferase biochemical (cell-free) qHTS assay (AID 1645842). Also: nearly all actives have a fitted effect of over 55% in size. The note with it: P450-Glo CYP2C9 enzyme assay, luciferin luminescence; series mostly up to 57.4 µM; activity change, negative = inhibition: at the top concentration. In a few lines:
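Luminescence, after 20 min with luciferin detection reagent, reflected CYP2C9 turnover during a 1 h NADPH-driven reaction at 37C. Enzyme-substrate mix contained 0.4% bovine serum albumin and was preincubated with compound 10 min at room temperature.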
Take `COc1ccc2cc(-c3cc(-c4cc(Cl)cc(Cl)c4)nn3C(C)c3ccc(C(=O)NCCC(=O)O)cc3)ccc2c1` (centres undefined): the Potency was 10.7 µM (active).

`Cc1ccnc(NC(=O)C(C)c2cccc(C(=O)c3ccccc3)c2)c1` (centres undefined): the Potency was 10.7 µM (active).

As to `Cc1nc2cc(C(=O)NCc3ccccn3)nn2c(C)c1Cc1cccc(Cl)c1`, the Potency was 1.2 µM (active).

Regarding `O=C(O)c1cccc(-c2ccc(-c3cn(C(=O)N4CCCCC4Cc4ccccc4)nn3)cc2)c1` (centres undefined), the Potency is 8.49 µM (active).

Take `CC(C)(C)c1ccc(NC(=O)N2CCN(c3ncccc3Cl)CC2)cc1`: the Potency is 6.01 µM (active).

In the case of `O=C(NCc1nc2ccccc2c(=O)n1-c1ccc(F)cc1)Nc1ccc(Cl)c(C(F)(F)F)c1`, the Potency is 10.7 µM (active).

Consider `O=C(Nc1cccc([N+](=O)[O-])c1)c1cccc(S(=O)(=O)N2CCCCCC2)c1`, for which the Potency is 6.01 µM (active).

On to `Cc1cc(C)c2c(c1)C(N(Cc1cc(C(F)(F)F)cc(C(F)(F)F)c1)c1nnn(C)n1)CCCN2CC1CCC(C(=O)O)CC1` (centres undefined), for which the Potency was 10.7 µM (active).

Regarding `CCCn1cc2c(nc(NC(=O)Nc3ccc(OC)cc3)n3nc(-c4ccco4)nc23)n1`, the Potency is 6.01 µM (active).

In the case of `O=C(Nc1ccc(N2C(=O)[C@@H]3[C@H](C2=O)[C@@H]2C=C[C@H]3C2)c(Cl)c1)c1ccccn1`, the Potency is 12 µM (active).

Consider `COc1ccc(C#Cc2ccc(C(=O)N3CCC[C@@H](CO)C3)cc2)cc1`, for which the Potency is 21.3 µM (active).

As to `CN(C)c1ccnc2sc3c(=O)n(N4CCCCCC4)cnc3c12`, the Potency was 7.56 µM (active).

Take `OC1CCC(Nc2nc(-c3ccccc3)nc3[nH]ccc23)CC1` (centres undefined): the Potency is 2.68 µM (active).

On to `CC(C)(O)c1ccc2c(c1)ncn2-c1cccc(-c2ccccc2C#N)c1`, for which the Potency is 2.13 µM (active).

Consider `COc1ccc2nccc(C(=O)CC[C@@H]3CCN(CC#Cc4cc(F)cc(F)c4F)C[C@@H]3C(=O)O)c2c1`, for which the Potency is 7.56 µM (active).

As for `CNC(=O)COC(=O)N1CCC(CCc2ccc(Cl)cc2)CC1`, the Potency is 21.3 µM (active).

Regarding `COc1cc(C(=O)NCC2(N(C)C)CCCC2)cc(OC)c1OCc1ccccc1`, the “activity change, negative = inhibition” value is 0.303% (inactive).

For `CN1CCN(C2=Nc3ccccc3Nc3ccc(Cl)cc32)CC1`, the Potency is 13.5 µM (active).

As to `CCCOc1ccc(S(=O)(=O)N2CCN(CCO)CC2)cc1-c1nc2c(CCC)cn(CC)c2c(=O)[nH]1`, the Potency was 5.35 µM (active).

Consider `COc1cc(N2CCOCC2)ccc1NC(=O)c1csc(-c2cccnc2)n1`, for which the “activity change, negative = inhibition” value was 4.62% (inactive).

`COc1c(F)cccc1C(=O)N1C[C@@H](C)CC[C@H]1CNc1ccc(Br)cn1`: the Potency is 5.35 µM (active).

For `COc1ccccc1OCCN1CC(COc2cccc3[nH]c4ccccc4c23)OCC1=O` (centres undefined), the Potency was 0.849 µM (active).

In the case of `Cc1ccc(-c2cn3c4c(sc3n2)CCCC4)cc1`, the Potency was 16.9 µM (active).

As to `O=C1COc2nccc(-c3ccccc3F)c2CN1Cc1cc(C(F)(F)F)cc(C(F)(F)F)c1`, the Potency is 21.3 µM (active).

As to `CC1=C(C(=O)Nc2cc(Cl)ccc2Cl)C(c2ccco2)C2=C(CCCC2=O)N1` (centres undefined), the Potency is 1.07 µM (active).

For the molecule `Cn1c(CO)c(-c2ccccc2)c2cc([N+](=O)[O-])ccc21`, the Potency was 19 µM (active).

For the molecule `O=C(Nc1ccccc1)N1CCN(c2nc(-c3ccccc3)ns2)CC1`, the Potency was 5.35 µM (active).

As for `O=C(NCc1ccccc1-c1ccccc1C(=O)NCCc1ccccn1)OCc1ccccc1`, the Potency is 2.68 µM (active).

In the case of `COC(=O)c1sccc1S(=O)(=O)Nc1ccc(Nc2ccccc2)cc1OC`, the Potency was 2.39 µM (active).

Turning to `O=C(Nc1ccccc1C(=O)Nc1ccc(CCO)cc1)c1ccc([N+](=O)[O-])cc1`, the “activity change, negative = inhibition” value is 4.22% (inactive).

`Cc1cc(-c2nc(-c3ccc(OC(F)(F)F)cc3)no2)nn1Cc1ccnc(N2CCN(C3CC3)CC2)c1`: the Potency is 6.01 µM (active).

Turning to `COc1ccc2cc3c(NC(=O)c4ccco4)nn(C)c3nc2c1`, the Potency was 15.1 µM (active).

Turning to `C[C@@H](O[C@H]1OCCN(Cc2nn(P(=O)(O)O)c(=O)[nH]2)[C@H]1c1ccc(F)cc1)c1cc(C(F)(F)F)cc(C(F)(F)F)c1`, the Potency was 13.1 µM (active).

Turning to `O=C(O)c1cc(N(Cc2ccc(C3CCCCC3)cc2)C(=O)c2ccc(Oc3ccccc3)cc2)ccc1O`, the Potency is 23.9 µM (active).

For `O=C(Nc1ccn(Cc2ccc(O)cc2C(F)(F)F)n1)c1c(F)cccc1F`, the Potency is 6.01 µM (active).

As for `COc1ccc(N(C(=O)Nc2c(C)cccc2C)c2cc(Nc3ccc(N4CCN(C)CC4)cc3)ncn2)c(OC)c1`, the Potency is 13.5 µM (active).

Take `c1ccc(-c2cnn3cc(-c4ccc(OCCN5CCOCC5)cc4)cnc23)cc1`: the Potency is 3.38 µM (active).

Regarding `Cc1ccc(N2CCN(S(=O)(=O)N3CCCCC3)CC2)c(C)c1`, the Potency is 0.849 µM (active).

On to `NS(=O)(=O)c1ccc(N2N=C(c3ccccc3)CC2c2ccccc2)cc1` (centres undefined), for which the Potency is 10.7 µM (active).

Values taken from PubChem BioAssay (NCATS).
